Source: PubChem (National Center for Advancing Translational Sciences (NCATS))
This is one part of a sample in which hits are shown more often than they occur.
HT1080-NT tox = kills 2HG-producing HT-1080-NT fibrosarcoma cells; HT-1080-NT fibrosarcoma viability, CellTiter-Glo ATP luminescence, 48 h; Potency, µM (series often up to 46.1 µM), most hits filed as cytotoxic; 360,000 tested, 1.6% active; AID 686970;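 also: NT is the 2HG producing partner of a matched IDH1 knockdown line; nearly all actives have a fitted effect of over 55% in size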
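A 48-hour cytotoxicity screen used HT-1080-NT cells plated 2 hours before compound delivery. ATP-based CellTiter-Glo luminescence measured viability, normalized to DMSO and no-cell controls.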
12-LOX inh = ALOX12 (human) lipoxygenase inhibition. Potency, µM (top dose mostly 108 µM), actives largely listed as inhibitors. P18054. 580,000 tested, 1.1% active. purified 12hLO, xylenol orange hydroperoxide absorbance
Target sequence (P18054 whole entry, looked up): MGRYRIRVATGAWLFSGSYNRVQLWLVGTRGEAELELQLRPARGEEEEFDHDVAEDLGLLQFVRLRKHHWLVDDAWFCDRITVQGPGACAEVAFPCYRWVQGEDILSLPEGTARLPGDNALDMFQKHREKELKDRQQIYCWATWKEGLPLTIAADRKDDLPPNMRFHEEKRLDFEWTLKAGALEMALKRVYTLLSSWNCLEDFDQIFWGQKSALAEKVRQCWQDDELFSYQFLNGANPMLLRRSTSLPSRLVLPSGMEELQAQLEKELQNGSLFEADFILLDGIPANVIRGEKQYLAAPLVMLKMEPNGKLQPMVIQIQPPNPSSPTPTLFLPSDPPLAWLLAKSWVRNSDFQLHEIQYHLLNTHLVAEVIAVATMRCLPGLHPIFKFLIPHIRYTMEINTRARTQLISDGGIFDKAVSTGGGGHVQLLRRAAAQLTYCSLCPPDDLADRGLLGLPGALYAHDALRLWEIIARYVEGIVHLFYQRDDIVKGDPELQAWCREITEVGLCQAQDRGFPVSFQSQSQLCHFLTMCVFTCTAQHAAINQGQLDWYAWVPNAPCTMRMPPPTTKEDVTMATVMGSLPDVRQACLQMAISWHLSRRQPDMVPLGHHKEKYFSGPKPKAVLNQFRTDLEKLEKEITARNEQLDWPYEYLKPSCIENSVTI
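Purified human 12hLO (150 nM final) in 25 mM Hepes, 0.01% Triton X-100, pH 7.0 was preincubated 15 min at room temperature with compound. Then 40 uM arachidonic acid was added, 30 min. Hydroperoxide was read by Fe-XO absorbance ratio 573/405 nm.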
DT40 TDP1 no CPT = qHTS for Inhibitors of human tyrosyl-DNA phosphodiesterase 1 (TDP1): qHTS in cells in absence of CPT. 420,000 tested, 15% active. Potency, µM (highest dose often 46.2 µM), actives largely listed as inhibitors. DT40 Tdp1-/- hTDP1 cells, no CPT, ATP luminescence, 48 h; also: nearly all actives have a fitted effect of over 55% in size
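DT40 Tdp1-/-;hTDP1 cells, no CPT (DMSO vehicle only), 400 cells/well; compounds pin-transferred; ≥48 hr, 37 °C; CellTiter-Glo 30 min RT dark, luminescence read.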
HT1080 IDH1KD tx = kills HT-1080 cells with IDH1 knockdown. Potency, µM (doses to about 46.1 µM), hits mostly cytotoxic. 360,000 tested, 2% active. AID 686971. HT-1080 IDH1 knockdown viability, ATP luminescence, 48 h
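Luminescent ATP read-out (CellTiter-Glo, 10 min at room temperature) after 48 h compound exposure at 37 °C gave viability of IDH1-knockdown HT-1080 cells. Activity was normalised to DMSO and cell-free wells, then fitted as concentration-response curves.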
IL-1B inflam inh = blocks inflammasome-driven IL-1 beta release. THP-1 LPS/ATP IL-1B secretion, AlphaLISA, 16 h; active compounds read low. activity change, % at 57.5 µM. 360,000 tested, 4.7% active; in the data active = activity change below about -50%; inconclusive = mostly about -30% to -49%
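Secreted IL-1B measured by AlphaLISA bead assay after 16 h compound exposure of THP-1 cells; compounds (final up to 57.5 uM) added 1 h before LPS (250 ng/mL) and ATP (1.25 mM) stimulation; lower signal means less secretion.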
TDP1 cell CPT = DT40-hTDP1 cell growth loss with CPT; chicken DT40 Tdp1-/-;hTDP1 cells + 20 nM CPT, ATP luminescence, 48 h; Potency, µM (titrated, usually from 46.2 µM), hits mostly inhibitors; 420,000 tested, 12% active; AID 686979; also: nearly all actives have a fitted effect of over 55% in size
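Chicken DT40 Tdp1-/- cells complemented with human TDP1, 400 cells/well, exposed to compounds plus 20 nM camptothecin for at least 48 h at 37 C; viability read as ATP content by CellTiter-Glo luminescence.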
Numbers stand for hits; . = inactive; ? = inconclusive; / = not tested or not shown; [ ] = another dose, or the depositor's remark. Unless noted, calls follow the shape of the dose curve; as a rule, active = well fitted curve in the direction sought with a large enough effect; inconclusive = small, poorly fitted or top-dose-only effect, or another doubt; inactive = no such curve, though single readings can be large; an effect the other way counts as inactive or inconclusive.

SMILES	HT1080-NT tox	12-LOX inh	DT40 TDP1 no CPT	HT1080 IDH1KD tx	IL-1B inflam inh	TDP1 cell CPT
COc1ccc(CNC(=O)c2cc(-c3ccc(Br)s3)nc3ccccc23)c(OC)c1	/	.	15µM	/	/	?
CCC(C(=O)NCc1cccc(C)c1)n1nc(C)c2c(C)n(-c3ccccc3)nc2c1=O (stereo unspecified)	.	.	?	.	.	?
Cc1cc(C)c(C#N)c(SCCS(=O)(=O)c2ccc(C(C)(C)C)cc2)n1	.	.	21µM	.	.	13µM
Cc1ccc(C)c(CSc2cn(CC(=O)N3CCCCCC3)c3ccccc23)c1	/	.	.	/	/	.
CC1(C)Cc2c(c(N3CCOCC3)nc3sc4c(NCCN5CCOCC5)nnnc4c23)CS1	.	.	11.6µM	.	.	?
CCN(CC)S(=O)(=O)c1ccc2oc(C(=O)N3CCc4ccccc4C3)c(C)c2c1	.	/	2.06µM	.	.	?
CN1CCSc2ccc(C(=O)Nc3cccc(F)c3)cc21	.	.	?	.	-53	?
CC(C)(C)N1Cc2nnn(Cc3ccccc3)c2-c2cc(N3CCCC3)ccc2S1(=O)=O	/	.	/	/	/	/
COc1cccc(OC)c1C(=O)NCCc1c[nH]c2ccccc12	/	.	/	/	/	/
CCOC(=O)c1c2c(n(-c3ccc(OC)cc3)c1C)C(=O)C(=O)c1ccccc1-2	14.6µM	/	2.06µM	8.2µM	.	3.26µM
CCOc1ccc(C(c2c(NC(=O)c3ccccc3)sc(C)c2C)N2CCN(CCO)CC2)cc1 (stereo unspecified)	?	?	18.4µM	?	-66.8	20.6µM
CCOc1ccc(CC(=O)Nc2cccc(-c3ccc4nnc(C)n4n3)c2)cc1	.	.	?	.	.	?
CSc1nc2ccc(Cl)cc2[nH]1	.	.	?	.	.	?
CNC(=O)CCC[C@@H]1[C@H]2CCCN3CCC[C@@H](CN1C(=O)C1CCCCC1)[C@@H]23	/	.	/	/	/	/
COc1ccc(C2=Nc3ccccc3NC(=O)C2N(Cc2ccccc2)C(=O)C2=NNC(=O)CC2)cc1 (stereo unspecified)	.	.	?	.	.	?
O=C(Nc1ccc(F)cc1F)c1cc(-c2ccc[nH]2)n[nH]1	/	11.2µM	/	/	/	/
O=C(NC1CCCCC1)c1ccc2c(c1)N(Cc1ccc(Cl)cc1)C(=O)c1ccccc1S2(=O)=O	/	.	.	/	/	.
CCn1c(=O)c2cc(C(=O)N(CCN(C)C)Cc3ccccc3)sc2c2ccccc21	/	?	21µM	/	/	.
O=C(Nc1ccc(Cl)cc1)c1cnn2c1NC(c1ccccc1)=CC2c1ccccc1 (stereo unspecified)	/	.	?	/	/	?
COc1ccc(NC(=O)c2ccc3c(c2)n(C)c(=O)n3C)cc1	.	?	.	.	-56.3	.
Cc1ccc2c(CNC3CCCCC3)c(C(=O)O)n(Cc3ccc(F)cc3)c2c1	/	.	?	/	/	.
Cc1[nH]c(N=Nc2ccccc2)nc1N=Nc1ccccc1	.	.	5.8µM	?	.	5.8µM
Cc1ccc(Cn2c(=O)n(C)c(=O)c3sccc32)cc1	.	.	?	.	.	?
CCOC(=O)c1sc2ncnc(NCc3ccco3)c2c1C	.	.	?	.	.	18µM
O=C(c1ccoc1)N1CCC2(CC1)NC(=O)N(c1ccccc1Cl)N2	/	1.26µM	/	/	/	/
SMILES	HT1080-NT tox	12-LOX inh	DT40 TDP1 no CPT	HT1080 IDH1KD tx	IL-1B inflam inh	TDP1 cell CPT
Cc1ccc(S(=O)(=O)NCC2CCC(C(=O)NC3CCCCC3)CC2)cc1 (stereo unspecified)	.	.	.	.	.	.
CC1(C(=O)NCc2cccc(Cl)c2)Cc2c(-c3cccc(C(N)=O)c3)ccnc2O1 (stereo unspecified)	?	.	?	?	.	?
Cc1ccccc1CSc1cn(CC(=O)N2CCCCC2)c2ccccc12	/	.	16µM	/	/	13µM
Cc1ccccc1NC(=S)N(Cc1ccccc1)Cc1cccs1	.	.	.	.	.	.
CCOC(=O)c1ccc(Oc2nc(N3CCOCC3)nc(N3CCOCC3)n2)cc1	/	.	/	/	/	/
Cc1cnn(CCC(=O)N2CCC3(CC2)CN(c2ccncn2)CC3CO)c1 (stereo unspecified)	/	.	/	/	/	/
O=C(NCCc1csc(-c2ccccc2)n1)c1cccs1	.	.	9.2µM	.	?	23µM
Cc1oc2c(Cl)c(Cl)c(O)c(CN(C)C)c2c1C(=O)c1ccc(Cl)cc1	.	.	?	.	.	?
CC(C)c1c(C(=O)N/N=C/c2cccc(OCc3ccc(F)cc3)c2)nnn1-c1nonc1N	.	.	16µM	.	-83	?
COc1cccc(Cn2c(=O)c3[nH]cnc3n(-c3ccccc3C)c2=O)c1	.	.	?	.	.	.
Cc1cc(C)c(S(=O)(=O)Nc2ccc(N(C)C)cc2)c(C)c1-n1cnnn1	.	.	16.4µM	.	.	29.1µM
COCCOC(=O)c1[nH]c2c(c1C)C(=O)CC(c1cccs1)C2 (stereo unspecified)	?	.	1.3µM	4.61µM	.	1.16µM
O=C(CCN1CCC(c2ccccc2)C1)c1ccc2c(c1)OCCO2 (stereo unspecified)	4.61µM	.	1.84µM	18.4µM	.	2.06µM
Cc1ccc(Cc2c(-c3cccc(Br)c3)nc3ccc(Br)cn23)cc1	.	25.1µM	.	.	.	.
O=C1Nc2ccccc2C1Cc1ccccc1 (stereo unspecified)	.	.	.	.	.	?
COc1cc(NC(=O)CCC(=O)c2cccs2)cc(OC)c1	.	.	.	.	.	.
O=C(c1ccccc1NS(=O)(=O)c1ccc(F)cc1)N1CCCCC1	.	.	.	.	.	.
CCCCCn1c(C(C)NC(=O)CCC)nc2ccccc21 (stereo unspecified)	.	.	18.4µM	.	.	11.6µM
N=c1c2ccccc2nc2n1CCCCCCCCCCC2	?	?	7.3µM	23µM	-87	5.2µM
COc1ccc2c(CNCCc3cccs3)c(C(=O)O)n(Cc3ccc(F)cc3Cl)c2c1	/	.	6.51µM	/	/	8.2µM
O=C(c1cccnc1)N1CCC2(CC1)C(=NC1CCCCC1)NC(=O)N2c1cccnc1	/	.	/	/	/	/
O=C(O)c1cccc(Nc2ccc([N+](=O)[O-])cn2)c1	.	?	.	.	.	.
COc1ccc(CCc2nc3nccc(-c4ccc(OC)c(OC)c4)n3n2)cc1OC	/	.	/	/	/	/
